Test [1] can be described thus: optical density shifts of acrAB sulA E. coli – strain DRC41, OD650, 48 h, E. coli filamentation inducer project, primary screen (AID 1152).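 Also: E. coli MC1000 strain DRC41 lacking acrAB efflux pump and sulA.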 As to conditions: higher = more signal, called active from +8 up or from −8 down.
Test [2] is described as follows: probe aLefty1 binding on compound microarray – biochemical, small-molecule microarray, 635/667 nm fluorescence, primary screen (AID 1153).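 Also: score merges spot fluorescence with signal-to-noise ratio from the scanned slide images.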 As to conditions: higher = more signal.
The nature of test [3]: plasmodial surface anion channel blockers, osmotic lysis – cell-based, P. falciparum Indochina, OD700, 1 h, primary screen (AID 1154). Particulars: P. falciparum Indochina infected RBC osmotic lysis, higher = more signal, called active from +8 up or from −8 down.
A short description of test [4]: plasmodial surface anion channel blockers, osmotic lysis – cell-based, P. falciparum Indochina, OD700, 2 h, primary screen (AID 1155).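 Also: lysis reports solute entry through the parasite surface anion channel PSAC.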 As to conditions: P. falciparum Indochina infected erythrocytes, higher = more signal, called active from +8 up or from −8 down.
The nature of test [5]: changes in parasitized red cell lysis, either direction – P. falciparum Indochina, OD700, 3 h, PSAC antagonist project, primary screen (AID 1156). As to conditions: P. falciparum-infected erythrocytes, osmotic lysis, higher = more signal, called active from +8 up or from −8 down.
Test [6] can be described thus: plasmodial surface anion channel blockers, osmotic lysis – cell-based, P. falciparum Indochina, OD700, 18 h, primary screen (AID 1157). Particulars: P. falciparum Indochina infected erythrocytes, osmotic lysis OD700, 18 h; higher = more signal, called active from +8 up or from −8 down.
Test [7] can be described thus: S6 kinase pathway phospho-S6 level changes – cell-based, A549, cytoblot, luminescence, serum-stimulated, primary screen (AID 1158).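 Also: serum-stimulated A549 lung adenocarcinoma cells; signal is phosphorylated S6 detected by cytoblot immunostaining with HRP secondary.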 Particulars: 5 h, higher = more signal.
Test [8] has as its target NADPH oxidase 2 (Homo sapiens) (UniProt P04839). Kind of test: compounds shifting NOX2 Amplex Red fluorescence – cell-based, HEK293-NOX2, PMA-stimulated, NOX inhibitor project, primary screen (AID 1159). Also: test concentration not given here. As to conditions: 45 min, higher = more signal, called active from +8 up or from −8 down.
Test [9] addresses NADPH oxidase 4 (Homo sapiens) (UniProt Q9NPH5). Kind of test: compounds shifting NOX4 Amplex Red fluorescence – cell-based, HEK293-NOX4, tetracycline-induced, NOX inhibitor project, primary screen (AID 1160). As to conditions: HEK293-NOX4, Amplex Red H2O2 fluorescence, 45 min; higher = more signal, called active from +8 up or from −8 down.
The target of test [10] is NADPH oxidase 5 (Homo sapiens) (UniProt Q96PH1). Kind of test: compounds shifting NOX5 Amplex Red fluorescence – cell-based, HEK293-NOX5, NOX inhibitor project, primary screen (AID 1161). As to conditions: HEK293-NOX5, ionomycin, 45 min, higher = more signal.
Test [11] in a line: compound effects on lung adenocarcinoma cell viability – A549, calcein-AM fluorescence, 48 h, basal, profiling panel (AID 1162). Also: test concentration not given here. Particulars: higher = more signal.
The nature of test [12]: compound effects on differentiated 3T3-L1 adipocyte viability – cell-based, 3T3-L1 adipocytes, calcein-AM fluorescence, 48 h, basal, profiling panel (AID 1163). Also: test concentration not given here. Particulars: 3T3-L1 adipocytes viability, higher = more signal.
Test [13] is described as follows: compound effects on hepatocellular carcinoma cell viability – HepG2, calcein-AM fluorescence, 48 h, basal, profiling panel (AID 1164). Also: test concentration not given here. As to conditions: higher = more signal.
A short description of test [14]: compound effects on multiple myeloma cell viability – MM1S, calcein-AM fluorescence, 48 h, basal, profiling panel (AID 1165).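 Also: viability of MM1S multiple myeloma cells under basal unstimulated conditions; test concentration not given here.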 Particulars: higher = more signal.
Test [15] in a line: calcein-AM signal in unstimulated myeloma cells – cell-based, calcein-AM fluorescence, 48 h, PK04 Diversity Set, profiling panel (AID 1166).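 Also: cells grown under basal conditions without added stimulus; test concentration not given here.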 Particulars: RPMI8226 myeloma viability, higher = more signal.
Test [16] in a line: JC-1 mitochondrial signal, unstimulated HepG2 cells – cell-based, JC-1 fluorescence, 24 h, 100 nL compound, profiling panel (AID 1167). Also: test concentration not given here. As to conditions: HepG2 mitochondrial potential, higher = more signal.
A short description of test [17]: JC-1 mitochondrial signal, unstimulated adipocytes – cell-based, JC-1 fluorescence, 3T3-L1 adipocytes, 24 h, 100 nL compound, profiling panel (AID 1168). Also: test concentration not given here. As to conditions: JC-1 mitochondrial fluorescence, higher = more signal, called active from +8 up or from −8 down.
Test [18] is described as follows: JC-1 mitochondrial signal, unstimulated myeloma cells – cell-based, JC-1 fluorescence, RPMI8226, 24 h, 100 nL compound, profiling panel (AID 1169). Also: test concentration not given here. As to conditions: JC-1 mitochondrial potential fluorescence, higher = more signal.
The nature of test [19]: JC-1 mitochondrial signal, unstimulated MM1S myeloma – cell-based, JC-1 fluorescence, 24 h, 100 nL compound, profiling panel (AID 1170). Also: test concentration not given here. Particulars: MM1S mitochondrial potential, higher = more signal.
The nature of test [20]: resazurin metabolic signal in A549 cells – cell-based, resazurin fluorescence, 24 h, PK04 Diversity Set, profiling panel (AID 1171). Also: test concentration not given here. Particulars: A549 viability, higher = more signal, called active from +8 up or from −8 down.

Drawing on PubChem BioAssay, this text covers z-score and composite z-score for four compounds.

SMILES strings stand for the structures. Calls of active or inactive are those of the source.

Sequence of NADPH oxidase 2 (Homo sapiens) (P04839 whole entry, looked up): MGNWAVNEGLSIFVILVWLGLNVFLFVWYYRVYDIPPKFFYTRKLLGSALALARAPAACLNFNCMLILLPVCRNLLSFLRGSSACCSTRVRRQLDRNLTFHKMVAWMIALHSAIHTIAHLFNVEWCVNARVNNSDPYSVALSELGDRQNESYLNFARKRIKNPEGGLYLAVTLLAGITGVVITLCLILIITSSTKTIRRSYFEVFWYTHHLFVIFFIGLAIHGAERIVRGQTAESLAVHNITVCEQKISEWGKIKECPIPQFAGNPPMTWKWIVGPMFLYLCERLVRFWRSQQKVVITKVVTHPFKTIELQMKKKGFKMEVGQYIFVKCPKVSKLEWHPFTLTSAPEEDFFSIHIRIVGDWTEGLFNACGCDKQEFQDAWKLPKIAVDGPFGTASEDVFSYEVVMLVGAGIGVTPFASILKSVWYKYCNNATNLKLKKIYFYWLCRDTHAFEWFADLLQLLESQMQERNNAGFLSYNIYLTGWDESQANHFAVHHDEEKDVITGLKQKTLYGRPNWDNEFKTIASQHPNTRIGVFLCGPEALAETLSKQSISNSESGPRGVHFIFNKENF
Sequence of NADPH oxidase 5 (Homo sapiens) (Q96PH1 whole entry, looked up): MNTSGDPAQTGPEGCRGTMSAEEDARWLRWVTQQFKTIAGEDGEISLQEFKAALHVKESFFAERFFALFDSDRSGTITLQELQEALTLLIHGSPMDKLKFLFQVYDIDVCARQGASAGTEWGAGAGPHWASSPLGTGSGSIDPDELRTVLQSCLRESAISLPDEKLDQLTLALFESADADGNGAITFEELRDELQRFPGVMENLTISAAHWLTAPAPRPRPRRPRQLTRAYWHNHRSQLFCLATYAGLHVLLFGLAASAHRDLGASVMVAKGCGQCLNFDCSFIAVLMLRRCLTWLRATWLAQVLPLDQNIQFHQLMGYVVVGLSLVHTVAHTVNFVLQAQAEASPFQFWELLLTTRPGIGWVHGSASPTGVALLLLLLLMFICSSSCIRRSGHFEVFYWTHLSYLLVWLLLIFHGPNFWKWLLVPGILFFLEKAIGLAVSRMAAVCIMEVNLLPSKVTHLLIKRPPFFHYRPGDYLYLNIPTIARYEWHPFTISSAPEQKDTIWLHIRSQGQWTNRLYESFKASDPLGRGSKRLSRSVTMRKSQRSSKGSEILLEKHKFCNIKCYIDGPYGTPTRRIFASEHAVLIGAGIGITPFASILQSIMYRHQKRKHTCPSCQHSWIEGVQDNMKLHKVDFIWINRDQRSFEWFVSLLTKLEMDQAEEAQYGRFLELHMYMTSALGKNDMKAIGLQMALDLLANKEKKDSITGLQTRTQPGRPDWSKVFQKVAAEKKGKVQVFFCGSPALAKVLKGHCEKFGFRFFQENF
Sequence of NADPH oxidase 4 (Homo sapiens) (Q9NPH5 whole entry, looked up): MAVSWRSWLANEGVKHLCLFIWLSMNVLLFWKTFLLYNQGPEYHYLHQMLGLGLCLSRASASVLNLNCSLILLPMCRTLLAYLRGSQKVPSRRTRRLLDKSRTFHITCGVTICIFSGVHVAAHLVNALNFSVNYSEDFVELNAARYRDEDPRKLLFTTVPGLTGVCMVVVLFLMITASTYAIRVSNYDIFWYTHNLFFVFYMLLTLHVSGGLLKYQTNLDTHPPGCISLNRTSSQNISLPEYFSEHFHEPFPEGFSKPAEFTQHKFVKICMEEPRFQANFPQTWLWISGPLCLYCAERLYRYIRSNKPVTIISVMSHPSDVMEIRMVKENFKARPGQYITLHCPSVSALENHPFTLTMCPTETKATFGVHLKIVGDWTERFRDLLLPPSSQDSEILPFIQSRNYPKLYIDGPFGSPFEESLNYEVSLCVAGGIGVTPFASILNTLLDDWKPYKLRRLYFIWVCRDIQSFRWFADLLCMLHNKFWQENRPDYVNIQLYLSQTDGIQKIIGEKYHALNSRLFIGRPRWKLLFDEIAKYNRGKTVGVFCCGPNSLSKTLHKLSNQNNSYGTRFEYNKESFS

Take `C=CC[C@]1(C(=O)NCc2ccccc2)COC(c2ccc(OCCCO)cc2)=N1`: the z-score is 0.553 (inactive) in [1]; 20.7 (active) in test [3]; 6.37 (inactive) in [4]; 1.44 (inactive) in test [5]; 0.541 (inactive) in test [6]; -0.429 in test [7]. Also, the z-score in test [8] was -2.18 (inactive); in test [9] it was 0.00403 (inactive); in test [10], -2.1; in test [11], -0.555; in test [12], 0.548; in test [13], -2.51. The z-score in test [14] is -2.01; in test [15], -0.953; in test [16], -3.22; in test [17], -0.436 (inactive); in test [18], -0.4; in test [19], -0.107. In addition, the z-score in test [20] was -0.256 (inactive). The compound further gave a composite z-score in [2] of 0.743.

Turning to `CN(C)CCCC[C@@H]1NC(=O)[C@@H]2C[C@H](C(=O)NCCCCCCNC(=O)CS)[C@H](c3cccc(OCCO)c3)N2C1=O`, the z-score in test [1] was -0.0099 (inactive); in test [3] it was 3.24 (inactive); in test [4], 0.681 (inactive); in test [5], -0.0935 (inactive); in test [6], 0.496 (inactive); in [7] it was 1.91. Moreover, the z-score is 2.03 (inactive) in test [8]; 0.84 (inactive) in test [9]; 1.84 in test [10]; -0.335 in test [11]; -0.668 in [12]; 1.27 in test [13]. For the same compound, the z-score in test [14] is 0.843; in test [15], 0.405; in [16] it was 1.6; in [17], 0.252 (inactive); in test [18] it was -0.666; in [19], -0.871. The z-score in test [20] is -0.643 (inactive). The composite z-score in [2] is -0.416.

As for `C=CCOC(=O)[C@H]1[C@@H]2C(=O)O[C@@H](c3ccccc3)[C@@H](c3ccccc3)N2[C@@H](c2ccc(OCCOC(=O)[C@@H]3C[C@@H]4C(=O)N[C@@H](Cc5ccccc5)C(=O)N4[C@@H]3c3ccc(O)cc3)cc2)[C@]12C(=O)Nc1ccccc12`, the z-score in test [1] is -0.126 (inactive); in test [3] it was 2.33 (inactive); in [4], 0.776 (inactive); in test [5], 1.28 (inactive); in test [6], 0.914 (inactive); in [7], 0.896. The z-score was 1.48 (inactive) in test [8]; 1.14 (inactive) in [9]; 2.13 in test [10]; 0.137 in test [11]; -0.156 in [12]; -0.338 in test [13]. Further, the z-score was -1.31 in [14]; 0.0712 in [15]; -1.37 in [16]; -0.262 (inactive) in test [17]; -0.616 in test [18]; -1.02 in test [19]. In test [20], the z-score is 0.0598 (inactive). Moreover, the composite z-score in [2] is -0.0235.

Turning to `CCCCN1CC=CC23O[C@@H]4C=CCOC(=O)[C@@H]4[C@H]2C(=O)N(C(CO)C(C)C)[C@@H]3C1=O` (stereo not given in full), the z-score in test [1] is -0.62 (inactive); in test [3] it was 1.16 (inactive); in test [4], 0.574 (inactive); in [5] it was 1.06 (inactive); in [6], 0.407 (inactive); in [7] it was -0.272. In addition, the z-score is 0.835 (inactive) in test [8]; 0.17 (inactive) in test [9]; 1.88 in test [10]; -0.503 in [11]; -1.13 in [12]; -0.803 in test [13]. Besides, the z-score in test [14] was 0.543; in test [15], -0.42; in test [16], -0.528; in test [17] it was -0.713 (inactive); in test [18] it was 0.184; in test [19], -0.071. In addition, the z-score in test [20] is -0.519 (inactive). The composite z-score in [2] was -0.0697.
